The campaign covered roughly 1,600 compounds. About 20 (1%) showed an effect of 50% or more. What follows is part of a selection rich in strong results, with near analogues and random picks from the rest.

For this test, the system named is T1, E. coli pLC1021 (luc-trpAt trans-translation reporter).
T1 construct: pLC1021 luc-trpAt reporter strain
On the set-up: species or system Escherichia coli pLC1021; luc-trpAt non-stop luciferase reporter; luminescence rises when trans-translation is inhibited; normalized to KKL-35 and DMSO. Particulars: reporter signal, KKL-35 = 100%; rise means trans-translation inhibition; 2 h, 20 µM. Summed up:
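Luminescence (560 nm, 10 min after Bright-Glo) reports luciferase that escapes trans-translation tagging, measured after 2 h room-temperature treatment with 20 µM compound. Each plate was scaled between DMSO (negative) and 20 µM KKL-35 (positive) controls. Compounds scoring one standard deviation above the median counted as positive; at least two biological repeats.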
`CC12CC3CC(C)(C1)CC(CNCc1ccccc1O)(C3)C2` [KKL-1484]: the “% activation” value was found to be 3%.

Take `Cc1c(C(=O)NC(=S)Nc2ccc(Oc3ccc(Cl)cc3)cc2)cccc1[N+](=O)[O-]` [KKL-0735]: the “% activation” value was found to be 17%.

For the compound `COc1ccc(Nc2nc(NC3CCNC3)nc3cc[nH]c(=O)c23)cc1CC(=O)c1ccccc1` (stereo not shown) [KKL-1883], the “% activation” value was 335%.

On to `CC(C)c1noc(N2CCC(C(C)Oc3cnc(-c4ccc(S(C)(=O)=O)c(F)c4)cn3)CC2)n1` (stereo not shown) [KKL-1810], for which the “% activation” value came to 0%.

Regarding `c1cnc(N2CCN(c3nncc(-c4ccc(C5CCCCC5)cc4)n3)CC2)cn1` [KKL-0667], the “% activation” value came out at 0%.

Regarding `O=C(Nc1ccc(Cl)cc1)c1cc2c(cc1O)[nH]c1ccccc12` [KKL-0896], the “% activation” value is 102%.

Regarding `CCCc1cc2c(=O)c(-c3ccc4c(c3)OCCCO4)coc2cc1OCC(=O)OCC` [KKL-1419], the “% activation” value came to 0%.

In the case of `CCOC(=O)COc1ccc(S(=O)(=O)Nc2c(C)cccc2CC)cc1` [KKL-1460], the “% activation” value came out at 0%.

In the case of `CCCCc1cccc(C(=O)Nc2nnc(S(=O)(=O)CCCC)s2)n1` [KKL-1853], the “% activation” value was 6%.

On to `N#Cc1cc(Oc2ccc(OCc3ccccc3)cc2)c([N+](=O)[O-])cc1C#N` [KKL-0738], for which the “% activation” value was 5%.

`CN1CCN(c2cc(-c3ccncc3)nc(-c3ccccc3)n2)CC1` [KKL-1795]: the “% activation” value is recorded as 237%.

In the case of `Cc1nc2ccccn2c1C(=O)Nc1ccc(C(C)(C)C)cc1` [KKL-1770], the “% activation” value turned out to be 0%.

Take `CCOc1ccc(NC(=O)CSc2nc3ccc([N+](=O)[O-])cc3s2)cc1` [KKL-1417]: the “% activation” value was 0%.

As for `Nc1cccnc1Nc1ccc(C(F)(F)F)cc1` [KKL-1711], the “% activation” value is 4%.

With `COC(=O)[C@@H]1Cc2c([nH]c3ccccc23)[C@H]2C[C@@H](NC(C)C)C[C@@H](c3cccc(Cl)c3)N21` [KKL-1594], the “% activation” value is on record as 1%.

For the compound `Cc1ccc(Cl)cc1N=C1C=C(NS(=O)(=O)c2cccs2)c2ccccc2C1=O` [KKL-1115], the “% activation” value was determined as 0%.

Turning to `Cc1cc(Cl)ccc1NC(=O)CCc1ccc(S(=O)(=O)NC(C)C)cc1` [KKL-1581], the “% activation” value is 0%.

On to `Cn1cc(CCNC(=O)Nc2ccc(N3CCCCC3)nc2)cn1` [KKL-1828], for which the “% activation” value is 0%.

As for `O=C(NCc1ccco1)N1CCN(Cc2ccc(Cl)s2)CC1` [KKL-1727], the “% activation” value is recorded as 3%.

Consider `CCCOC(=O)CSc1nnc(-c2cc(OC)c(OC)c(OC)c2)o1` [KKL-1095], for which the “% activation” value is on record as 0%.

For `O=[N+]([O-])c1cccc(NC(S)=Nc2ccc(Cl)c(C(F)(F)F)c2)c1` [KKL-1319], the “% activation” value was found to be 0%.

Take `CC(=O)NC(=S)NNC(=O)c1ccc(C(C)(C)C)cc1` [KKL-0588]: the “% activation” value worked out at 143%.

`O=C(Cc1ccc(F)cc1)Nc1nc(-c2ccccn2)cs1` [KKL-1688]: the “% activation” value is 13%.

With `Cc1[nH]c2ccccc2c1/C=C1\SC(=N)N(c2nccs2)C1=O` [KKL-1143], the “% activation” value stood at 6%.

For the compound `COC(=O)COc1ccc(NC(=O)c2ccccc2I)cc1` [KKL-1569], the “% activation” value amounted to 0%.

`Cc1cnc(N2CCN[C@@H](Cc3ccccc3)C2)nc1Oc1ccc(-n2ccnc2)cc1` [KKL-1724]: the “% activation” value was 6%.

Take `CCCC(=O)NC(=S)Nc1ccc(N2CCN(C(=O)c3cccs3)CC2)c(Cl)c1` [KKL-0912]: the “% activation” value turned out to be 0%.

Regarding `NC1CCc2nc(-c3cccnc3)nc(Nc3ccc(Cl)cc3)c2C1` (stereo not shown) [KKL-0540], the “% activation” value is reported as 119%.

Regarding `CCc1ccc(Nc2nnc(SCc3cc(C)on3)s2)cc1` [KKL-1791], the “% activation” value was determined as 0%.

Regarding `CCN(CC)c1ccc(NC(S)=NCCc2ccc(OC)c(OC)c2)cc1` [KKL-1550], the “% activation” value is recorded as 0%.

With `Cc1cc(C)nc(/N=C(\N)Nc2cc(Cl)ccc2Oc2ccccc2)n1` [KKL-0289], the “% activation” value was found to be 0%.

For `CCOC(=O)/C(C#N)=C/c1ccc(-c2ccc(F)cc2)o1` [KKL-0788], the “% activation” value was found to be 0%.

With `CCOC(=O)CSc1nc(C#N)c(SCC(=O)OCC)s1` [KKL-0955], the “% activation” value came out at 12%.

With `O=C(Oc1c(Cl)cc(Cl)c2cccnc12)c1ccc([N+](=O)[O-])cc1` [KKL-0754], the “% activation” value stood at 96%.

With `Cc1ccc(-n2cc(CN(C)Cc3cc(C)[nH]n3)c(-c3ccc(F)cc3)n2)cc1` [KKL-0319], the “% activation” value is recorded as 0%.

For `CCCCCCn1c(=O)c(C(=O)Nc2nc(CC(=O)OCC)cs2)c(O)c2ccccc21` [KKL-0986], the “% activation” value came out at 0%.

For the compound `O=C(NCc1cnn(-c2cccc(F)c2)c1)c1cc(COc2cccc3cccnc23)on1` [KKL-0634], the “% activation” value is listed as 2%.

Take `c1cn(CCCNc2nncc(-c3ccc(C4CCCCC4)cc3)n2)cn1` [KKL-1171]: the “% activation” value is given as 8%.

For the compound `CCCOC(=O)c1ccc(NC(=S)NC(=O)c2ccc(Cl)cc2)cc1` [KKL-0761], the “% activation” value came to 3%.

In the case of `Cc1cc(=O)oc2cc(OCC(=O)OC3CCCCC3)ccc12` [KKL-1250], the “% activation” value was 7%.

`COc1ccc2[nH]c(CNCCc3nc4cc(Cl)ccc4[nH]3)cc2c1` [KKL-1215]: the “% activation” value stood at 0%.

Regarding `CC(C)(C)c1cc(Cl)c(O)c(NC(=S)NC(=O)c2cccc3ccccc23)c1` [KKL-0905], the “% activation” value is reported as 0%.

For the compound `CCn1cc(C(=O)O)c(=O)c2cc(F)c(N3CCN(C(S)=Nc4cc(C(F)(F)F)ccc4Cl)CC3)cc21` [KKL-1476], the “% activation” value stood at 5%.

Take `Brc1cncc(-c2cc(NCCCn3ccnc3)nc(-c3ccccc3)n2)c1` [KKL-1784]: the “% activation” value amounted to 0%.

As to `Cc1oc(-c2ccc3ccccc3c2)nc1CN1CCN(c2cnccn2)CC1` [KKL-0659], the “% activation” value is listed as 0%.

For the compound `COc1ccccc1C1(O)CCN(Cc2cnn(-c3ccc(C)cc3)c2)CC1` [KKL-0553], the “% activation” value worked out at 7%.

As for `CC(=O)Nc1ccc2cccc(O)c2n1` [KKL-0957], the “% activation” value came to 55%.

Consider `CSc1nccc(N2CCCC(CCC(=O)NCc3ccc(F)c(F)c3)C2)n1` (stereo not shown) [KKL-0346], for which the “% activation” value turned out to be 0%.

`O=C(CCCSc1ccccc1)Nc1nc(-c2ccccn2)cs1` [KKL-0800]: the “% activation” value was found to be 1%.

Turning to `O=C(NCCCc1ccc(F)cc1)c1cc(-c2ccccn2)[nH]n1` [KKL-0693], the “% activation” value is listed as 0%.

In the case of `NC1CCc2nc(-c3ccncc3)nc(Nc3cccc(C(F)(F)F)c3)c2C1` (stereo not shown) [KKL-0541], the “% activation” value is listed as 802%.

Consider `COc1ccc(-c2cncc(-c3cc(N4CCN(CCO)CC4)nc(-c4ccccc4)n3)c2)cc1` [KKL-1682], for which the “% activation” value was determined as 0%.

Take `CCOC(=O)c1ccc(NC(=O)C2C(=O)N(C)C3(C)CC2c2ccccc2O3)cc1` (stereo not shown) [KKL-1246]: the “% activation” value is listed as 0%.

`O=C(Oc1cccc2cccnc12)C(Cc1ccccc1)N1C(=O)C2C3CCC(C3)C2C1=O` (stereo not shown) [KKL-1364]: the “% activation” value is on record as 9%.

Take `O=C(Oc1c(Cl)cc(Cl)c2cccnc12)c1ccco1` [KKL-1639]: the “% activation” value is 0%.

The record behind these values is article PMC12548414.
